ChEMBL document CHEMBL4513216, “Probing the Open Global Health Chemical Diversity Library for Multistage-Active Starting Points for Next-Generation Antimalarials” (ACS Infect Dis, 2020)
The whole screen tested about 68,000 compounds, of which about 2,700 (4%) showed an effect of 50% or more. The full list was thinned out, with strong results kept by preference.

test system: Plasmodium berghei; assay: Screen against P. berghei liver stage (PbLuc), transformed with Luciferase, at 2uM; format: functional, HepG2; settings: tested at 2 uM

SMILES | INHIBITION
Cc1ccc(CN2Cc3cnn(C)c3C(COCC3CC3)C2)o1 (configuration not stated) | 47.63%
CN1CCc2ccc(NCc3cccs3)cc2C1=O | 50.59%
COc1ccc(C2CCCCCN2S(N)(=O)=O)cc1 (configuration not stated) | -16.65%
CCN(CC)C(=O)c1ccc(COc2ccccc2C#N)o1 | 9.54%
O=C(c1cc(C2CC2)[nH]n1)N1CCN(Cc2ccccc2)CC1 | 5.52%
CCC(C)[C@H](N)c1nnc(SCC(=O)Nc2ccc(Br)cc2)o1 (some centres not stated) | -7.19%
CC(=O)N1C[C@H]2CC[C@@H](C1)N(S(=O)(=O)c1ccc(C#N)cc1Cl)C2 | -0.38%
CCn1ncc2c1CCCC2NCc1ccc2c(c1)CCO2 (configuration not stated) | -7.81%
Cc1cc(N2CCC3(CCC(=O)N(CCCO)C3)CC2)nc(N(C)C)n1 | 57.75%
COC[C@]1(O)CCN(c2cc(N3CCOCC3)ncn2)CC1(C)C | -18.81%
COc1c(Cl)cc(C(=O)NCCNc2ncccn2)cc1Cl | 21.97%
O=C(Nc1ccc(-c2csnn2)cc1)N1CCC(N2CCCC2)C1 (configuration not stated) | -55.13%
O=C(O)c1nnn(Cc2cccc(C(F)(F)F)c2)c1-c1ccccn1 | 55.25%
COc1ccc(C(CC(=O)O)NC(=O)c2cc(C)on2)cc1 (configuration not stated) | 73.09%
Cc1nn(C)c(C)c1NC(=O)CN1CCCC1c1noc(C(C)C)n1 (configuration not stated) | 12.66%
Cc1ncc(CNC2CCCN(Cc3noc(C4CC4)n3)C2)s1 (configuration not stated) | 18.46%
CCOc1cc(CN[C@@H]2COC[C@H]2Cc2cc(C)no2)ccc1O | 33.64%
OCCOc1ccc(NCc2cccc3cccnc23)cn1 | 67.44%
COCCNC(=O)NC1(c2ccccc2F)CC1 | 54.49%
Cc1ccc(C(=O)NCC(O)c2cccc(F)c2)c(=O)[nH]1 (configuration not stated) | -7.13%
CCc1nc2ccccc2c(=O)n1CC1(O)CCN(C(=O)C(C)C)CC1 | 59.91%
CC(C)COCC1CN(Cc2cnn(C)c2)Cc2ncn(C)c21 (configuration not stated) | 79.02%
COc1c(C2CCCN2C(=O)CCNc2ncccn2)c(C)nn1C (configuration not stated) | 6.89%
CC(C)N1CCCn2c(nc(CNC(=O)c3nccn3C)cc2=O)C1 | -25.29%
CCc1noc(C2CCCCN2C(=O)c2ccc3c(c2)OCO3)n1 (configuration not stated) | 25.67%
CCc1cccnc1NCc1cnc(N2CCOCC2)nc1 | -20.29%

SMILES | INHIBITION
CN(C)C[C@@H]1CN(C2CCN(c3ccccc3Cl)CC2)C[C@@H]1CO | 32.26%
Cc1nc(C2CCCN2CCCc2nc3ccccc3o2)no1 (configuration not stated) | 17.19%
CN(C)CCC1CCN(Cc2ccn(C)c(=O)c2)CC1 | 16.84%
CN(Cc1ccco1)C(=O)Nc1cc(C(F)(F)F)c[nH]c1=O | 19.35%
CCn1nc(C)c(CNC(=O)c2cn(CC3CCCO3)nn2)c1C (configuration not stated) | -32.59%
CCn1nc(C)cc1C(=O)N1CCC(Nc2ccc(C)nn2)CC1 | -7.05%
CCN1CC(C(=O)NC(C)(C)C(=O)OC)CC1=O (configuration not stated) | -59.42%
CCOC(=O)N1CCC(Oc2ccc(C(F)(F)F)cn2)CC1 | 30.98%
Cn1cc(Br)c(=O)c(NS(=O)(=O)c2ccc(F)cc2)c1 | 55.04%
COc1cccc(N2CCN(C(=O)C(C)Oc3ccccc3)CC2=O)c1 (configuration not stated) | 24.28%
O=C(CCC1CCCO1)NCc1ccccc1Cn1cncn1 (configuration not stated) | 64.16%
COc1ccc(CN2C[C@@H]3CN(Cc4cccnc4)CCO[C@@H]3C2)cc1 | 39.57%
c1cnc(-c2nn3c(CN4CCCCCC4)nnc3s2)cn1 | 55.73%
O=C(O)c1ccnc(-c2ccnc(COc3ccccc3Cl)n2)c1 | 17.2%
O=C(Cn1cccn1)NCC1CCCN(Cc2ccccc2)C1 (configuration not stated) | 81.59%
Cc1cc(C)cc(OCC(=O)N2CCCN(CC(N)=O)CC2)c1 | -28.76%
Cc1cnn(CCC(=O)N2CCCN(c3ncccc3C#N)CC2)c1 | -2.7%
COCCNc1nc2c(c(NCCc3cccs3)n1)CCNCC2 | -15.37%
Cc1ncsc1CCN(C)Cc1ccc(Br)o1 | 34.18%
O=C(COc1ccc(F)cc1F)N1CCOCC(O)(CN2CCCC2)C1 (configuration not stated) | 9.43%
Cc1nc(-c2ccccc2C(=O)O)cc(C2CCN(C(C)C)C2)n1 (configuration not stated) | 17.01%
CN(C(=O)c1ccc[nH]1)C1CC(=O)N(Cc2ccccc2)C1=O (configuration not stated) | 29.91%
CN(Cc1nc2ccccc2[nH]1)C(=O)CN(C)c1ccc(Cl)cn1 | 60.71%
Cc1nc(CCN)cc(N2CCC(O)(c3ccc(Cl)cc3)CC2)n1 | 11.38%
COC(=O)c1cc(C2CC2)nc2c(C#N)cnn12 | 11.95%
Cc1nc(C2CCCN2C(=O)Cc2ccc3c(c2)OCO3)nc(O)c1C (configuration not stated) | 22.39%

SMILES | INHIBITION
CCN(CC)C(=O)N1CCN(Cc2cnc(C)nc2)[C@H]2CS(=O)(=O)C[C@H]21 | 29.51%
CCOCC(=O)N1C[C@H]2CN(CC3CC3)C(=O)[C@H]2C1 | -3.65%
Cc1oncc1C(=O)NCc1cc(=O)n2c(n1)CN(C(C)C)CCC2 | 4.42%
O=C(O)c1ccc(F)c(S(=O)(=O)Nc2c(F)cccc2-n2cccn2)c1 | 52.67%
CN(CC(O)CO)C(=O)c1coc(COc2cccc(F)c2)n1 (configuration not stated) | -5.13%
Cc1cc(C(=O)NCCc2c(C)nn(C)c2C)nc(N2CCCCC2)n1 | 52.82%
CCC(C)NC(=O)c1nnn(-c2cccc3c2CCN(C)C3)c1C (configuration not stated) | -46.36%
Cc1nc(C(=O)N2CCOC(Cc3ccc(F)cc3)C2)co1 (configuration not stated) | 51.45%
Cc1nc(N2CCCC2)nc2c1CCN(C(=O)CC1CCCC1)CC2 | 1.33%
CC(C)c1cc(NCC(O)c2ccc(F)cc2)n2nccc2n1 (configuration not stated) | -25.05%
CCOCC1CN(S(C)(=O)=O)Cc2cnn(C)c21 (configuration not stated) | 18.97%
CNC(=O)N1CCc2cc(C(=O)NCC3CC3)c(NC(C)C)nc2CC1 | 11.9%
COC(=O)c1ccc(S(=O)(=O)N(C)CC(N)=O)c(Cl)c1 | -3.54%
CCOc1ccccc1OC1CCN(C(=O)c2cnns2)CC1 | 73.34%
Cc1ccsc1C(=O)NC1CCS(=O)(=O)c2ccccc21 (configuration not stated) | -15.77%
Cn1ccc2c(C(=O)N3CCN(C(=O)C4CCCC4)CC3)cccc21 | 16.64%
CN(Cc1ccncc1)C1CC2(CCN(c3ncc(F)cn3)CC2)C1 | -20.67%
Cc1nc2c(c(=O)[nH]1)CN(Cc1ccc3c(c1)CCCN3C)CC2 | 30.25%
COCc1nc(C(=O)NS(=O)(=O)c2cc(F)ccc2F)cs1 | 29.37%
CCn1cc(CN2CCCN(C(=O)CCN3CCCC3=O)CC2)cn1 | -35.65%
O=C(Cc1cccs1)N1CCOCC1c1ccccc1 (configuration not stated) | -26.81%
Cn1ccc(CN2CCC(CC(=O)N3CCCC3)CC2)cc1=O | 14.5%
CCN(C)S(=O)(=O)N(CC)Cc1cccc(-c2ccncc2)c1 | 21.24%
CCc1cccc(NC(=O)CCC(=O)N(C)Cc2nc(C)c[nH]2)c1 | -53.55%
Fc1cccc(-c2nnn3c2COC(CNCc2nccs2)C3)c1 (configuration not stated) | -19.51%
CC(O)CNC(=O)NCc1cccnc1OC1CCCC1 (configuration not stated) | 59.73%

SMILES | INHIBITION
Cc1nn(C)c(C)c1C1CCCN1CC(=O)NCc1ccccn1 (configuration not stated) | -29.54%
Cc1ccc(CC(=O)N2CCOCC2c2ncon2)cc1 (configuration not stated) | 54.99%
Cc1csc(CCCNC(C)CC(=O)Nc2cccc(C)c2C)n1 (configuration not stated) | -77.68%
O=C1CCC2(CCCN(C(=O)c3ccccn3)CC2)N1 (configuration not stated) | 28.2%
Cc1cnn(CC2CCCCN2C(=O)CN(C)C2CC2)c1 (configuration not stated) | 21.31%
CCN1CCN(C)C2(CCN(Cc3ccsc3)CC2)C1=O | 38.64%
Cc1ccc(CN2CCOC3(COCCN(C(C)C)C3)C2)s1 (configuration not stated) | -9.22%
CC(=O)N1CC[C@H](c2nnc(Cc3c[nH]c4ccccc34)o2)C1 | 26.01%
Cc1cc(C)cc(N2CCN(Cc3cccc(CCN)c3)CC2=O)c1 | 10.92%
CN(Cc1cccs1)C1CCC[C@@H]2CN(C(=O)c3cccn3C)C[C@H]12 (some centres not stated) | 6.33%
Cc1c(C2CCOC(C)(C)C2)nc(N)c(C#N)c1-c1ccc(O)cc1 (configuration not stated) | -11.34%
CN1CCN(CC2(O)CCN(C(=O)CCc3ccccc3F)C2)CC1 (configuration not stated) | -20.27%
CC(C)N(C)Cc1nnc2n1CCCN(c1cnccn1)C2 | 20.01%
CN1C[C@@H](N)C[C@H]1C(=O)N1CCC(Cc2ccc(F)cc2)CC1 | 29.87%
Cc1cccc2c1cnn2CCCNC(=O)c1cnn(C)c1 | 2.66%
COc1nn(C)c2c1CCCN(C(=O)c1ccc(C)c(F)c1)C2 | -128.25%
COCC1Cn2nnc(-c3cnn(C)c3)c2CN1Cc1ccc(C)s1 (configuration not stated) | 52.77%
COc1ccc(NC(=O)c2nc3ccccc3n(C)c2=O)cc1OC | 9.85%
FC(F)(F)CCc1ncnn1-c1ccc2c(c1)OCO2 | 11.9%
Cn1cc(CN2CCCC3(COCCN(c4cccnc4)C3)C2)cn1 (configuration not stated) | 18.15%
Cc1ncoc1C(=O)N1C[C@H]2CCC[C@@]2(COCc2cccnc2)C1 | 30.77%
CCOc1nnc(CN2CCN(CCOC)C(CC)C2)s1 (configuration not stated) | -8.54%
Cc1ccnc(NC(=O)c2ccc(C)o2)c1 | -4.26%
CS(=O)(=O)CCCN1CCSCC1c1ccc(Cl)cc1 (configuration not stated) | 62.51%
